# From paper PMC4552634, “A New Set of Chemical Starting Points with Plasmodium falciparum Transmission-Blocking Potential for Antimalarial Drug Discovery” (PLoS ONE, 2015)
# Out of some 13,000 compounds screened, about 3,200 (25%) showed an effect of 50% or more. The list shows a part of the results.
# Test system: P. falciparum stage V gametocytes
# Set-up: BacTiter-Glo ATP luminescence viability of purified stage V gametocytes in 384-well plates, per cent inhibition versus DMSO
# Settings: 48 h, 5 µM; inhibitor
row,Structure (SMILES),% Inhibition [%]
1,COc1cc2nc(N3CCC(CNC(=O)/C=C/c4ccccc4F)CC3)nc(N)c2cc1OC.Cl [TCMDC-138163],35.62
2,Cc1ccc2nc(C)cc(N/N=C/c3ccc([N+](=O)[O-])cc3)c2c1 [TCMDC-142070],109.1
3,Oc1ccc2[nH]c(-c3cccc(F)c3)nc2c1CN1CCC(O)(c2ccccc2)CC1 [TCMDC-136359],-19.77
4,O=C(/C=C/c1ccc(Cl)c(Cl)c1)NC1CCC(CN2CCC(c3c[nH]c4cc(O)ccc34)CC2)CC1 (centres unmarked) [TCMDC-139642],41.76
5,O=C(Nc1ccnc(N2CCCN(Cc3cccc(O)c3)CC2)c1)c1ccc(F)cc1 [TCMDC-134961],-9.577
6,COc1ccc(CN2CCN(CCOC(c3ccccc3)c3ccc(Cl)cc3)CC2)c(O)c1 (stereo not drawn) [TCMDC-135692],28.74
7,CCOc1cccc(C2c3c(oc4ccccc4c3=O)C(=O)N2CCN(CC)CC)c1 (centres unmarked) [TCMDC-124476],-6.195
8,c1cc(C2=NC3CCCCC3N2)ccc1OCCCCCOc1ccc(C2=NC3CCCCC3N2)cc1 (stereo not drawn) [TCMDC-137802],132.6
9,COc1ccccc1NC(=O)Nc1ccc(-c2cccc(-c3nc4ccccc4[nH]3)c2)cc1 [TCMDC-133206],15.44
10,O=C(Nc1cccc(-c2cc(-c3c(Cl)cccc3Cl)no2)c1)c1cnc2ccccc2c1 [TCMDC-136759],13.25
11,CCNc1cc(C(=O)N[C@@H](Cc2ccco2)[C@H](O)CNC2CCCCC2)cc(N2CCCCS2(=O)=O)c1 [TCMDC-135304],34.63
12,CN(C)c1cccc2c(S(=O)(=O)Nc3cccc(CCN4CCC(N5CCCCC5)CC4)c3)cccc12 [TCMDC-134066],76.83
13,CN(c1ccc2c(c1)nc(NCc1ccc(F)cc1)n2C)c1ccnc(Nc2ccc(CS(C)(=O)=O)cc2)n1 [TCMDC-138747],36.21
14,Oc1ccc(CCCNc2nc(NCc3cccc4ccccc34)nc(NC3CCNCC3)n2)cc1 [TCMDC-133392],57.4
15,CC(C)CNCc1cccc(-c2ccccc2CN(C(=O)NCCc2ccccc2)C2CCN(Cc3ccccc3)CC2)c1 [TCMDC-140608],89.6
16,C=CCOC(=O)O[C@@H]1[C@@H](OC(=O)OCC=C)[C@@H](OC)O[C@H](COC(c2ccccc2)(c2ccccc2)c2ccccc2)[C@H]1OC(=O)OCC=C [TCMDC-139139],34.95
17,CCn1c(Sc2ccc([N+](=O)[O-])c(C#N)c2)nnc1-c1ccc(Cl)cc1 [TCMDC-135235],96.27
18,CN1CCN(CCCN(Cc2ccc(-c3cccc(CNCc4ccc5c(c4)OCO5)c3)cc2)C(=O)CCC2CCCC2)CC1 [TCMDC-140751],61.11
19,c1ccc2c(NCCCCCCCNc3ccnc4ccccc34)ccnc2c1 [TCMDC-137897],122.9
20,CCc1ccc(C2CCN(CCCCNC(=O)c3ccc(NC(=O)c4ccc(Cl)cc4)cc3)CC2)c(OCC(=O)OC)c1 [TCMDC-138707],40.9
21,CC(=O)Nc1sc(C)c(C)c1CN1CCc2ccccc2C1 [TCMDC-124498],-41.39
22,O=C(CSc1nc2ccccc2c(=O)n1CC1CCCO1)Nc1cc(C(F)(F)F)ccc1Cl (centres unmarked) [TCMDC-123732],-97.98
23,COc1ccc(C(=O)Nc2ccc(-c3ccc([N+](=O)[O-])cc3)cc2)cc1CCCN(C)C [TCMDC-132090],0.6115
24,CNC(=O)NC1CCN(Cc2c(-c3cccs3)nc3ccccc3c2C(=O)N[C@@H](C)C2CCCCC2)CC1 [TCMDC-141689],58

row,Structure (SMILES),% Inhibition [%]
1,COc1ccc2nc3cc(Cl)ccc3c(NCCCO)c2c1 [TCMDC-124144],20.12
2,O=C(NC1CCC(CN2CCC(c3c[nH]c4ccccc34)CC2)CC1)c1cc(-c2ccccc2Cl)n(-c2cccc(Cl)c2)n1 (centres unmarked) [TCMDC-140354],-13.83
3,COc1ccc(-c2cnc3[nH]cc(-c4ccc(CCC(=O)O)cc4)c3c2)cn1 [TCMDC-136240],35.75
4,O=C(/C=C/c1ccc(Cl)c(Cl)c1)NCCCCCN1CCC(NC(=O)c2ccc([N+](=O)[O-])cc2)CC1 [TCMDC-135843],15.45
5,Cn1nccc1C(=O)NCCNCc1cccc(-c2ccc(-c3nc4cc(C(F)(F)F)ccc4[nH]3)cc2)c1.O=C(O)C(F)(F)F [TCMDC-133014],-13.72
6,ON=C1CCc2cc(-c3cc(-c4ccc(OC5CCNCC5)cc4)oc3-c3ccncc3)ccc21 [TCMDC-141381],91.63
7,CC(=O)c1c(Cc2cccc(C(F)(F)F)c2)c[nH]c1C [TCMDC-124434],-10.65
8,Cc1cc2nc(-c3ccc(OCC(=O)NCc4ccc(C(C)(C)C)cc4)cc3)[nH]c2cc1C [TCMDC-140440],63.48
9,CC1(C)NC(N)=NC(=N)N1OCc1nc(N)nc(Nc2ccccc2)n1 [TCMDC-131613],27.92
10,CC(CN(C)C)C(=O)Nc1cccc(-c2cccc(-c3nc4ccc(F)cc4[nH]3)c2)c1 (centres unmarked) [TCMDC-137104],-36.15
11,CCOC(=O)c1ccc(NC(=O)Nc2cccc(-c3ccc(-c4nc5ccc(F)cc5[nH]4)cc3)c2)cc1 [TCMDC-133267],-0.2568
12,O=C(/C=C/c1ccc(Cl)c(Cl)c1)NC1CCC(CN2CCC(c3coc4ccccc34)CC2)CC1 (stereo not drawn) [TCMDC-140260],-37.97
13,CC(C)C(=O)NC(c1ccc(Cl)cc1)c1ccc2cccnc2c1O (centres unmarked) [TCMDC-124343],44.71
14,O=C(Nc1ccc(-c2cccc(-c3nc4ccc(F)cc4[nH]3)c2)cc1)Nc1ccc(Cl)c(Cl)c1 [TCMDC-133282],-9.249
15,COc1ccc2nccc(NC(=O)C3CCC(NCc4ccc5c(c4)NC(=O)CS5)CC3)c2c1 (centres unmarked) [TCMDC-141228],28.37
16,CC1(C)NC(N)=NC(=N)N1OCCCO [TCMDC-131559],-1.825
17,Cc1ccc(C2CC(c3cccs3)=NN2C(=O)c2ccc(Br)o2)cc1 (centres unmarked) [TCMDC-125610],12.81
18,COC(=O)c1ccc2nc(-c3ccc(C(=O)NCc4ccc(Cl)c(Cl)c4)cc3)[nH]c2c1 [TCMDC-140445],73.87
19,Cc1cccc2[nH]c(-c3cccc(-c4ccc(NC(=O)C5CC(=O)Nc6ccccc65)cc4)c3)nc12 (stereo not drawn) [TCMDC-137098],-77.35
20,CCCCCCCC/C=C\CCCCCCCC(=O)NCc1ccc(O)c(OC)c1 [TCMDC-124289],45.72
21,COc1ccc2nccc(N3CCN(CCNCc4ccc5c(n4)NC(=O)CS5)CC3)c2c1.Cl [TCMDC-141962],5.259
22,CN(C)c1ccc(CN2CCC(CNC(=O)c3cc(-c4ccccc4Cl)cs3)C2)cc1 (centres unmarked) [TCMDC-134455],49.98
23,COc1ccc(CNCc2ccc(-c3ccc(-c4nc5cccc(C)c5[nH]4)s3)cc2)cc1.O=C(O)C(F)(F)F [TCMDC-132727],15.75
